Source: PubChem BioAssay (National Center for Advancing Translational Sciences (NCATS))
Compounds with a hit are over-represented: about 7.9% of the library has one in this group of screens.
Marburg entry inh = blocks Marburg virus binding to or entry into cells | Marburg virus pseudotyped entry inhibition, cell reporter | Potency, µM (series often up to 37.8 µM), inactives show at the highest dose activity change, negative = inhibition, hits mostly inhibitors | actives 1.8% (n = 300,000) | AID 540276; calls by dose curve; tested in HEK293 cells; also: potency is read from the fitted curve at half-maximal effect
HCV inh = inhibitors of hepatitis C virus infection | Potency, µM (highest dose often 41.8 µM), without a hit: at the top dose activity change, negative = inhibition, usual class: inhibitors | AID 651820 | actives 3.4% (n = 340,000) | Huh7.5.1 HCVcc-Cre infection, luciferase reporter, 44 h; active = well fitted inhibition curve with a large enough effect; inconclusive = small, poorly fitted or top-dose-only effect, or another doubt; inactive = no such curve, though single readings can be large or run the other way; also: potency is read from the fitted curve at half-maximal effect
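Infectious HCVcc-Cre (~0.5 moi) was added to cells just after compound, with cells seeded 4 h earlier at 1,000 per well. Luciferase activity after 44 h culture reported infection; substrate was incubated 15 min at room temperature before reading.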
LASV entry inh = inhibitors of Lassa virus binding or cell entry | Lassa virus pseudotype entry inhibition, cell reporter | Potency, µM (top dose mostly 37.9 µM), for inactives: top-dose activity change, negative = inhibition, usual class: inhibitors | actives 1.2% (n = 300,000); calls by dose curve; tested in HEK293 cells; also: potency is read from the fitted curve at half-maximal effect; nearly all actives have a fitted effect of over 50% in size
HCMV antiviral = blocks human cytomegalovirus replication; HFF cells, HCMV-luciferase reporter, 72 h; stronger effect = lower value; activity change, negative = inhibition, % at 57.5 µM; actives 4.5% (n = 410,000); in the data active = activity change below about -60%; inconclusive = no clear call, values can overlap the other calls; inactive = above about -39%
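HFF cells seeded 16 h at 37C, treated with compounds, infected with luciferase-reporter HCMV at MOI 1 PFU/cell; luciferase read at 72 h post infection, normalized to buffer-only and Salinomycin controls.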
FMDV inh = antivirals against foot and mouth disease virus | Potency, µM (doses to about 57.9 µM), without a hit: at the highest dose activity change, negative = inhibition, actives largely listed as inhibitors | FMDV antiviral cell-based qHTS | actives 1.2% (n = 410,000); calls by dose curve; tested in HEK293T cells; also: read-out not given here; potency is read from the fitted curve at half-maximal effect; nearly all actives have a fitted effect of over 45% in size
Active calls of the source: *; [ ] = dose if it differs, or a comment. % is scaled to controls: 0 for no effect and ±100 for the full control effect.

For Cc1ccc(S(=O)(=O)C[C@@H]2OC[C@H](C)N2S(=O)(=O)c2ccc(C)cc2)cc1 the results were HCMV antiviral 10.9 and FMDV inh 2.4%.
Screening CCOC(=O)CN1C(C(=O)c2ccccc2)=C(OC(=O)c2ccccc2)c2ccccc2S1(=O)=O returned Marburg entry inh 0.5%[46.1 µM], LASV entry inh -0.9%[46.1 µM], HCMV antiviral 7.1 and FMDV inh -23.7%.
For COc1ccccc1-c1nc(-c2ccc(C)nc2OC)no1 the results were Marburg entry inh 2.0%, HCV inh -25.7%, LASV entry inh 17.8%, HCMV antiviral 1.5 and FMDV inh 47.2%.
Clc1ccccc1OCc1nc(-c2ccccn2)no1 was read as HCV inh inconclusive, HCMV antiviral 55.8 and FMDV inh 43.8%.
`Nc1nn(-c2ccccc2)c(N)c1N=Nc1ccc2c(c1)OCO2` gave Marburg entry inh 8.91µM*, HCV inh inconclusive, LASV entry inh inconclusive, HCMV antiviral 46.1 and FMDV inh -15.4%.
COc1ccc(C(=O)N/N=C/c2ccc(OC)c(COc3c(F)c(F)cc(F)c3F)c2)cc1 was read as Marburg entry inh 5.4%[46.1 µM], HCV inh 2.24µM*, LASV entry inh -24.0%[46.1 µM], HCMV antiviral -13.3 and FMDV inh inconclusive.
`Cc1ccc(NC(=O)N2CCc3c(sc4c3CCCC4)C2c2ccccc2)cc1F` (stereo not drawn) gave LASV entry inh 15.4%[46.1 µM], HCMV antiviral 16.7 and FMDV inh 3.6%.
COc1cccc2cc(-c3nnc(SCC(=O)Nc4nc(C)cs4)n3C)oc12 was read as Marburg entry inh inconclusive, HCV inh 12.6µM*, LASV entry inh inconclusive, HCMV antiviral 5.2 and FMDV inh -3.1%.
`CCCNc1nc(C)cc(-c2cc(C(=O)Nc3ccccc3)on2)n1` gave HCV inh inconclusive, HCMV antiviral 49.0 and FMDV inh 14.7%.
`CCN(CC)c1ccc(/C=C(/C#N)c2nc3ccccc3[nH]2)c(OC(C)C)c1` gave Marburg entry inh -2.7%, HCV inh 2µM*, HCMV antiviral -35.4 and FMDV inh 33.3%.
`Cc1ccc(C(C)C)c(OCC(O)CN2CCc3ccccc3C2)c1` (stereo not drawn) gave Marburg entry inh inconclusive, HCV inh inconclusive, LASV entry inh inconclusive, HCMV antiviral -16.7 and FMDV inh inconclusive.
COc1ccc2sc(N(CCCN(C)C)C(=O)c3ccc(S(=O)(=O)N4CCc5ccccc5C4)cc3)nc2c1 was read as Marburg entry inh inconclusive, HCV inh inconclusive, LASV entry inh 3.55µM*, HCMV antiviral -97.6* and FMDV inh 25.1µM*.
For Cc1ccc(Cn2c(C)c(C(=O)NCc3ccc4c(c3)OCO4)sc2=O)cc1 the results were HCMV antiviral -18.6 and FMDV inh -16.1%.
Screening COC(=O)[C@H]1O[C@@H](c2c(OC)c(OC)c(C)c(OC)c2OC)[C@H](C)[C@@H](O)[C@@H]1C returned Marburg entry inh 6.2%[14.2 µM].
For Cc1nc(NC(=O)COC(=O)c2cccs2)c(Cl)cc1Cl the results were Marburg entry inh -9.2%, HCV inh 16.0%, LASV entry inh 0.1%, HCMV antiviral -7.9 and FMDV inh -1.9%.
For Cc1c(C(=O)NCc2ccccn2)sc(=O)n1Cc1ccc(-c2ccccc2)cc1 the results were HCMV antiviral -30.0 and FMDV inh -6.4%.
For O=[N+]([O-])c1cc(S(=O)(=O)Nc2ccccc2)ccc1N1CCN(c2ccccc2)CC1 the results were Marburg entry inh inconclusive, HCV inh 12.6µM*, LASV entry inh inconclusive, HCMV antiviral -32.5 and FMDV inh inconclusive.
For N#C/C(=C\c1cccc(Oc2ccccc2)c1)C(=O)N1CCOCC1 the results were Marburg entry inh inconclusive, HCV inh 3.5%, LASV entry inh inconclusive, HCMV antiviral -16.8 and FMDV inh 35.5µM*.
For O=C(COC(=O)c1ccc(S(=O)(=O)N2CCCC2)cc1)Nc1cccc(Br)c1 the results were HCV inh 16.1%, HCMV antiviral 28.0 and FMDV inh -15.1%.
For CCCCC(=O)OC1=C(C(=O)c2ccccc2)N(C)S(=O)(=O)c2ccccc21 the results were Marburg entry inh inconclusive, LASV entry inh -18.9%[46.1 µM], HCMV antiviral 11.2 and FMDV inh -26.8%.
For CC(C)c1ccc(/C=C2\SC(=O)N(CC(=O)NC3C=CS(=O)(=O)C3)C2=O)cc1 (stereo not drawn) the results were HCV inh -5.7%, HCMV antiviral -76.6* and FMDV inh -9.7%.
Cc1cc(NC(=O)c2ccc(Br)o2)ccc1NC(=O)c1ccco1 was read as Marburg entry inh 26.9%[46.1 µM], HCV inh -3.9%, LASV entry inh 19.7%[46.1 µM], HCMV antiviral -88.9* and FMDV inh 22.6%.
Screening COc1cccc(NC(=O)N[C@H]2CC[C@@]34CCCN3C(=O)CCC[C@H]4C2Cc2ccccc2)c1 (stereo partly drawn) returned HCMV antiviral -4.4.
Screening Cc1ccc(C(=O)N(CCN(C)C)CC2CCCN(Cc3ccccc3F)C2)cc1C (stereo not drawn) returned Marburg entry inh inconclusive, HCV inh 11.2µM*, LASV entry inh inconclusive, HCMV antiviral inconclusive and FMDV inh -21.9%.
`COc1cccc(CNC(=O)Cn2ccc3cc(S(=O)(=O)N4CCCC4)ccc32)c1` gave Marburg entry inh -18.4%[46.1 µM], HCV inh -28.4%, LASV entry inh 2.4%[46.1 µM], HCMV antiviral 10.5 and FMDV inh 0.4%.
Screening Cc1ccsc1/C=C1\CCC(C2CCCC2)C1=O (stereo not drawn) returned Marburg entry inh 7.94µM*, HCV inh -4.0%, LASV entry inh inconclusive, HCMV antiviral -0.8 and FMDV inh -43.1%.
Screening S=C(Nc1ccccc1)Nc1ccc(OCc2ccc(Cl)cc2Cl)cc1 returned Marburg entry inh inconclusive, HCV inh inconclusive, LASV entry inh inconclusive, HCMV antiviral -80.1* and FMDV inh 0.316µM*.
For Cc1ccc(-n2c(O)c(/C=N/Nc3ccc(S(=O)(=O)N4CCOCC4)cc3[N+](=O)[O-])c3ccccc3c2=O)c(C)c1 the results were Marburg entry inh inconclusive, HCV inh 11.2µM*, LASV entry inh inconclusive, HCMV antiviral -97.6* and FMDV inh 10µM*.
O=C(COc1ccc(Cl)cc1Cl)NN=C1c2ccccc2-c2ccccc21 was read as Marburg entry inh -1.1%, HCV inh 4.2%, LASV entry inh inconclusive, HCMV antiviral -61.3* and FMDV inh inconclusive.
`CC(=O)c1cccc(NC(=O)CSc2ccc(-c3ccc4c(c3)OCO4)nn2)c1` gave Marburg entry inh -0.9%, HCV inh 11.2µM*, LASV entry inh 15.2%, HCMV antiviral 24.5 and FMDV inh -0.7%.
CSc1ccccc1NC(=O)CN1CCN(c2ccccn2)CC1 was read as HCV inh 4.5%, HCMV antiviral -63.0* and FMDV inh -8.0%.
For CCOc1cc2c(cc1O)C(=NOC)CC1C2CCC2(C)C(O)CCC12 (stereo not drawn) the results were Marburg entry inh inconclusive, HCV inh -29.7%, LASV entry inh inconclusive, HCMV antiviral -72.6* and FMDV inh 0.9%.
Screening CCn1c(C)nc2cc(C(=O)N/N=C(\C)c3ccccc3O)ccc21 returned Marburg entry inh inconclusive, HCV inh 10µM*, LASV entry inh -14.7%, HCMV antiviral 3.7 and FMDV inh 35.7%.
Fc1ccc(Nc2nccc(-c3c(-c4ccc(C(F)(F)F)cc4)nn4ncccc34)n2)cc1F was read as LASV entry inh -4.2%.
`CC(=O)c1cccc(NC(=O)CSc2ccc(-c3ccco3)nn2)c1` gave Marburg entry inh -27.0%, HCV inh inconclusive, LASV entry inh -2.8%, HCMV antiviral -29.1 and FMDV inh inconclusive.
